Whole data set: some 68,000 sequences, median “fluorescence intensity (a.u.)” near 9,100, cut for the highest 2% near 16,000. This excerpt belongs to a sample that is enriched for the highest values.

The target in the experiment is OsWRKY34 (Oryza sativa, UniProt Q0JBA9 1-250). Kind of experiment: protein-binding microarray (RPBM); PBS, 2% BSA, 51.3 ng/ul salmon testes DNA, 50 uM zinc acetate, 200 nM TF, 25 C, 1 h; high values mean tight binding. As to conditions: protein: recombinant; tags: N-terminal polyhistidine and DsRed monomer fusion (pET32a); label: CyDye5-dUTP incorporated in the synthesized complementary strand; 3' TTTTT single-stranded linker to array surface; dsDNA, one strand shown. A digest of the protocol: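 Per-feature fluorescence intensity (arbitrary units), read on an Axon 4000B scanner, is the binding signal. Transcription factors carrying an N-terminal polyhistidine tag and DsRed fusion were expressed in E. coli BL21-CodonPlus and purified on Ni–NTA. A custom Agilent array, made double-stranded by primer extension with Cy5-dUTP and blocked with 2% BSA, was incubated with 200 nM protein in PBS, 2% BSA, salmon testes DNA and 50 µM zinc acetate at 25 °C for 1 h and then washed.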
OsWRKY34, sequence (Q0JBA9 entry or part of it): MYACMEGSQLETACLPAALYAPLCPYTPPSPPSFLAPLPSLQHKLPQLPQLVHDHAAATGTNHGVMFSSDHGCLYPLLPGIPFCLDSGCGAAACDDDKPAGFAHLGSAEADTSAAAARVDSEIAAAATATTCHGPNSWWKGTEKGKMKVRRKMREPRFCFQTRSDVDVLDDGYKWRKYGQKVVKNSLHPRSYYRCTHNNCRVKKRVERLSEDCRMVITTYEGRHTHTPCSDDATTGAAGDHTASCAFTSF
Regarding “TTCTTGGGGCTGGAGAGGGTGGGGATGGTGGTGCGGATGCCGGAGTCACCTAGTGCAG”, the binding signal was 15000 fluorescence intensity (a.u.).

Take “ACCACCACCGTCTCAACTCTCTCTCAGACTGTCCGCCATGCGGAGTCACCTAGTGCAG”: the binding signal was 8030 fluorescence intensity (a.u.).

Turning to “TCTTCGTATAAAAAGTATGACGCCGTTGACTTTTCATATACGGAGTCACCTAGTGCAG”, the binding signal is 14500 fluorescence intensity (a.u.).

As to “GATTCATCGATCTTTTACGAGTACTATTTTTGTGATTATTCGGAGTCACCTAGTGCAG”, the binding signal was 11300 fluorescence intensity (a.u.).

As to “TGGCATCATCGACCATACACTTTTGTCAATCCGTTCAGCTCGGAGTCACCTAGTGCAG”, the binding signal is 8910 fluorescence intensity (a.u.).

Regarding “CCGTGGGCCAGACCTTTTTCTTCGACGCTAGACCTGACTACGGAGTCACCTAGTGCAG”, the binding signal was 9780 fluorescence intensity (a.u.).

“TATCGTCCGGTGCTCCTCGTCCATGTCAACAGCTACCATACGGAGTCACCTAGTGCAG”: the binding signal is 9850 fluorescence intensity (a.u.).

As to “AAAGGAATGGCCCAAATAAACAAGTTTTTTCCTAAAATAACGGAGTCACCTAGTGCAG”, the binding signal is 63000 fluorescence intensity (a.u.).

“ATCTCAATGAGTTGGTCGTTTGCTGCTTCTCTATAGTGAACGGAGTCACCTAGTGCAG”: the binding signal was 9140 fluorescence intensity (a.u.).

“TCCATCCCGGCCCGGCACTGCACACACGCGCGTAGTACCACGGAGTCACCTAGTGCAG”: the binding signal is 8130 fluorescence intensity (a.u.).

For “CCCCATTCACTTCCACAGACAAGTAGCATCACCTTTCAGTCGGAGTCACCTAGTGCAG”, the binding signal was 8710 fluorescence intensity (a.u.).

With “CTGCTTCTTTTGTTTGGTTGGTTTCAGGGCTTCGTGGCCACGGAGTCACCTAGTGCAG”, the binding signal was 17800 fluorescence intensity (a.u.).

In the case of “GTGTATTCTACTTAGTAATTTACTTGGCTTGAATTTTTTTCGGAGTCACCTAGTGCAG”, the binding signal is 28900 fluorescence intensity (a.u.).

For “AGACTATCATCTTGAGCTTATTCTTCCATTTGCTCCATCTCGGAGTCACCTAGTGCAG”, the binding signal is 8950 fluorescence intensity (a.u.).

Regarding “TTTACAGTTGATTTTGACGGGTTTGTTGGCGAGGATTTTTCGGAGTCACCTAGTGCAG”, the binding signal was 9360 fluorescence intensity (a.u.).

For the sequence “AATATTCGACGCCGTTCACTTTTTTAAATATGTTTGACCACGGAGTCACCTAGTGCAG”, the binding signal was 9820 fluorescence intensity (a.u.).

For “TTCACCCCGCTGCTCCGACGTCCTAGCCATCGCCGCCGCCCGGAGTCACCTAGTGCAG”, the binding signal is 8600 fluorescence intensity (a.u.).

For “CAGCAGCGGCGGCGGCGGCGGCGGCGGGGTGGTGGAACCTCGGAGTCACCTAGTGCAG”, the binding signal is 9080 fluorescence intensity (a.u.).

“TCTCTCTTTTTTTAAGCACCTTTTCTGCCTTTTTTCTTTTCGGAGTCACCTAGTGCAG”: the binding signal was 12200 fluorescence intensity (a.u.).

For the sequence “TTTGCATTTATTTTTCATTGTTTCCGTCACTTTAGAAATTCGGAGTCACCTAGTGCAG”, the binding signal was 8260 fluorescence intensity (a.u.).

As to “CAACCTCACCTACTTCCACTTCCTCGACACCAACGGCGTCCGGAGTCACCTAGTGCAG”, the binding signal is 9590 fluorescence intensity (a.u.).

For “TTTTCTTTTTCAATGTATGATTCTGTTGACTTTTCAGATACGGAGTCACCTAGTGCAG”, the binding signal is 11600 fluorescence intensity (a.u.).

With “AAGCTGGTTTGGCTAATTGTGTTGTGTAACTATAAATCTTCGGAGTCACCTAGTGCAG”, the binding signal is 8280 fluorescence intensity (a.u.).

For “ATATCTCATACTATCTCTCTTCCGTCGTTCCGTGTTGGCCCGGAGTCACCTAGTGCAG”, the binding signal is 10900 fluorescence intensity (a.u.).

On to “ATATTTGATGCCGTTGACTTTTTAAAATATATTTGATCATCGGAGTCACCTAGTGCAG”, for which the binding signal was 16400 fluorescence intensity (a.u.).

As for “TTAATGTATGACGCCGTTGACTTTTTAATCAACGTTTGACCGGAGTCACCTAGTGCAG”, the binding signal was 25900 fluorescence intensity (a.u.).

In the case of “CCACAGTTAATTCCACACATACATGCACGCGTCTATATATCGGAGTCACCTAGTGCAG”, the binding signal is 11200 fluorescence intensity (a.u.).

Turning to “GCCCTTCCTCTCCTCACTCACACTGCCCTGTTCATCTCTTCGGAGTCACCTAGTGCAG”, the binding signal was 8540 fluorescence intensity (a.u.).

As to “TTTCAAAATATTTGACACCGTTGACTTTTTAACACATGTTCGGAGTCACCTAGTGCAG”, the binding signal is 17900 fluorescence intensity (a.u.).

Take “GGTTTGGCTTTGCTTCTTCCTCGCGCGGCGCCTCCCATCCCGGAGTCACCTAGTGCAG”: the binding signal is 9260 fluorescence intensity (a.u.).

On to “TACATTACTTCATATTTTTTTCTGTTTGTGATTTCTATTTCGGAGTCACCTAGTGCAG”, for which the binding signal is 9740 fluorescence intensity (a.u.).

With “ACAACCGCACATACGCCACGGCCCACTCCTCCTTCTCGCCCGGAGTCACCTAGTGCAG”, the binding signal was 9350 fluorescence intensity (a.u.).

For “TTGACCTGCTAGCCTTTTTTTTTTCGCAAATCTATTCCTGCGGAGTCACCTAGTGCAG”, the binding signal is 8440 fluorescence intensity (a.u.).

On to “GCCCGCTGCTCTGCTCTCTCATCTTTTATCTCACTAAAATCGGAGTCACCTAGTGCAG”, for which the binding signal was 8960 fluorescence intensity (a.u.).

With “TTTACATTCATTTCTCTATACGAGCATGGGCCGCACTATACGGAGTCACCTAGTGCAG”, the binding signal is 9830 fluorescence intensity (a.u.).

As to “TGTGTTTGAGGGGTGTGTATGTGTTGTGTTGTAGGTCAACCGGAGTCACCTAGTGCAG”, the binding signal is 9510 fluorescence intensity (a.u.).

In the case of “TGCTCCGACCACTGCCCACCCCGCTCCACCGGCTAGAGAGCGGAGTCACCTAGTGCAG”, the binding signal is 9120 fluorescence intensity (a.u.).

Take “ACCGAAAGTTCAATTTGGTCCTTTACATTTTATTTTGTCCCGGAGTCACCTAGTGCAG”: the binding signal is 8240 fluorescence intensity (a.u.).

“CAGCAGCAGTGGTGGTGGTGGTTTTGGTAGTGGCTGGGAGCGGAGTCACCTAGTGCAG”: the binding signal was 9780 fluorescence intensity (a.u.).

Take “GGGGAAATTTTCACGAGGGAGAGGGAGGGGAGGGATATTTCGGAGTCACCTAGTGCAG”: the binding signal was 23200 fluorescence intensity (a.u.).

Take “TTCAGTTTTCACTTCATTATTTTGCCGTTTCTCTTTGACCCGGAGTCACCTAGTGCAG”: the binding signal is 12300 fluorescence intensity (a.u.).

On to “AGAAGGGAAGGGGAGGGGAGGGCGGGACGCCGGCCGGAGCCGGAGTCACCTAGTGCAG”, for which the binding signal is 10200 fluorescence intensity (a.u.).

For the sequence “GGTTTTGTGATTTTGACACCCATTCAGGTTCGTTGTTTTTCGGAGTCACCTAGTGCAG”, the binding signal was 11900 fluorescence intensity (a.u.).

With “GACCTCGCCGTCGCCGTCGCCGCCGCCGCCGCCGCCATGGCGGAGTCACCTAGTGCAG”, the binding signal was 9900 fluorescence intensity (a.u.).

For “TAGGCTGATGGGTCTTCATGCTTCGGTTCATCTTCGTCTCCGGAGTCACCTAGTGCAG”, the binding signal is 10200 fluorescence intensity (a.u.).

In the case of “CATGGAGGGAGGGAGGGAGGCGGAAGCGGAGGCGTGGGAGCGGAGTCACCTAGTGCAG”, the binding signal was 9980 fluorescence intensity (a.u.).

For the sequence “GCAATTGTTCAATATTTTTTTGTGTGTATGTGTTTTTTTTCGGAGTCACCTAGTGCAG”, the binding signal is 18200 fluorescence intensity (a.u.).

These data come from PMC7819943, “Rice protein-binding microarrays: a tool to detect cis-acting elements near promoter regions in rice”.
